# The full list was thinned out, with hits kept by preference.
# Mac1 fbg inh: inhibitors of human CD11b/CD18 binding to fibrinogen; inhibition, % at 10 µM; 93,000 tested, 0.54% active; P05107+P11215; K562 CD11b/CD18 adhesion to fibrinogen, ATPlite luminescence; Mn2+ added to activate the integrin; AID 1497;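 active means primary inhibition of 50% or more at 10 µM, then 40% or more on retest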
# Cav3 T inh: inhibitors of human Cav3.2 T-type calcium channel; B-score at 10 µM; Cav3.2-expressing cells, Fluo-4 calcium fluorescence FDSS; stronger effect = lower value; 100,000 tested, 4% active;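 active means single-dose well whose peak fluorescence ratio is a statistical outlier from its plate by either plate-standardised score or position-corrected B-score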
# Mac1 fbg enh: enhancers of human CD11b/CD18 binding to fibrinogen; P05107+P11215; K562 CD11b/CD18 adhesion to fibrinogen, ATPlite luminescence; activation, % at 10 µM; 93,000 tested, 0.07% active;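 active means 10 µM primary screen giving 50% or more activity, confirmed by 40% or more on retest at that dose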
# Ecoli WT expand: blocks growth of wild type E. coli BW25113 | OD600 absorbance | AID 710 | 98,000 tested, 0.15% active | growth inhibition, % at 100 µM;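 active means growth inhibition above about 50% at one test dose, limit read from the data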;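 further: growth measured after 20 h incubation at 37 °C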
# * marks the source's active call; other numbers are inactive results; . = no result shown.
SMILES,Mac1 fbg inh,Cav3 T inh,Mac1 fbg enh,Ecoli WT expand
Cc1ccc(S(=O)(=O)c2c(C)nn(C(C)(C)C)c2OC(=O)c2ccc(Br)o2)cc1,54*,.,-6,-10
CC(=O)C1=C(O)C(=O)N(c2cc(C(C)(C)C)on2)C1c1ccc(Br)cc1 (centres undefined),32,-5.9*,-1,-15
Cc1ccccc1NS(=O)(=O)c1cc(C(=O)NCCC2=CCCCC2)ccc1C,.,-3.4*,.,-17
CCOC(=O)Cc1ccc(NS(=O)(=O)c2ccc(SC)cc2)cc1,.,-6.2*,.,2
Cc1cccc(C)c1NC(=O)C(c1ccc(Cl)cc1Cl)N1CCCCC1 (centres undefined),.,-5*,.,-5
O=C(CN(c1ccc(Cl)cc1)S(=O)(=O)c1ccccc1)N/N=C/c1ccco1,2,-6*,-6,0
Cc1ccc(-c2nnc(CSc3nc(C(C)C)nc4sc(C)c(C)c34)o2)cc1,.,-0.04,.,.
COc1cc(NC(=S)N2CCN(C/C=C/c3ccccc3)CC2)cc(OC)c1,-6,.,3,.
COC(=O)C1=COC(C)C2CN3CCc4c([nH]c5cc(OC)c(OC)cc45)C3CC12 (centres undefined),.,-0.97,.,.
O=C1CN(C(=O)c2ccc(Br)o2)C(c2ccccc2)c2cc(Cl)ccc2N1 (centres undefined),10,-4.5*,-3,-6
CC1(C)N=C(SCC(=O)Nc2ccc(Cl)cc2)C(c2ccccc2)=N1,7,-5.2*,0,-3
Cc1cccc(NC(=O)CNc2cc(C)ccc2C)c1,-6,-5.8*,-3,2
O=C(Nc1ccc(O)c2c(=O)cc(-c3cccc(Cl)c3)oc12)c1ccccc1Cl,.,-1,.,.
COc1ccc(NC(=O)COC(=O)C2CCC(C(C)(C)C)CC2)c([N+](=O)[O-])c1 (centres undefined),32,.,-4,.
Cc1ccc(CSCC(=O)Nc2ccc(F)cc2)cc1,4,.,4,.
C/C(=N\OCC(=O)N/N=C/c1ccccc1O)c1cccs1,8,-4.3*,0,8
Cc1cccc(-n2nnc(C(=O)N3CCc4ccccc4C3)c2N)c1,.,-4.7*,.,-14
CCn1c(NC(=O)Nc2cccc(C)c2C)cc2sccc21,6,.,35,-5
CC(=O)c1ccc(NC(=O)Nc2cccc(Cl)c2)cc1,97*,-2.7,-7,52*
CC(=O)Nc1sc2c(c1C(c1ccc(F)cc1)N1CCOCC1)CCCC2 (centres undefined),-10,-7.1*,-1,5
CC(=O)OCc1c(C(F)(F)F)nn(C)c1Oc1cccc(C(F)(F)F)c1,.,-4.2*,.,6
CCOc1ccc(OCc2cccc(C(=O)O)c2)cc1,59*,0.85,-1,-12
Cc1cc2n(c(=O)c1C#N)CCCN2c1ccccc1,.,1.4,.,.
CC(=O)C1=C(C)NC(SCC(=O)c2cc(Cl)ccc2Cl)=C(C#N)C1c1ccco1 (centres undefined),13,-3.7*,-1,.
Cc1ccc(S(=O)(=O)Nc2ccccc2CNc2cccc(C)n2)cc1,13,.,2,.
SMILES,Mac1 fbg inh,Cav3 T inh,Mac1 fbg enh,Ecoli WT expand
O=C(NCCc1ccccc1)C(=O)c1c(-c2ccccc2)[nH]c2ccccc12,.,-1.1,.,.
CCN(CC)S(=O)(=O)c1cccc(C(=O)N[C@H](C(=O)OCC(N)=O)C(C)C)c1,-2,0.39,-3,2
CCc1nc(NCC2CCCO2)c(C#N)c2c1COC(C)(C)C2 (centres undefined),.,-0.13,.,1
O=S(=O)(NC1CCCCC1Oc1ccccc1)c1ccccc1 (centres undefined),14,.,1,.
O=C(CNC(=O)c1ccccc1)NCC1COc2ccccc2O1 (centres undefined),-7,0.93,-1,2
COc1ccc(CNc2nc(NCc3ccc(OC)cc3)n(C(C)=O)n2)cc1,-8,0.016,-3,-10
Cc1ccc(OCc2nc(-c3ccccn3)no2)c(Br)c1,48,-2.9,-2,14
COc1cc(/C=C(\C#N)c2nc3ccccc3[nH]2)ccc1Oc1ccc([N+](=O)[O-])cn1,20,-0.22,15,-11
Cc1cnc(C(=O)Nc2cccc(S(=O)(=O)N(C)C)c2)cn1,-8,.,1,.

# From PubChem
